PubChem BioAssay (NCATS)
Results filed as inconclusive are left out. Calls of active or inactive are those of the source. The call rests on the fitted dose curve; in most records, active means well fitted curve in the direction sought with a large enough effect; inconclusive means small, poorly fitted or top-dose-only effect, or another doubt; inactive means no such curve, though single readings can be large; an effect the other way counts as inactive or inconclusive.

Tests used:
HEK293T [1] = experiment: qHTS assay to identify novel small-molecules to repurpose for Merkel cell carcinoma treatment (AID 1296009); conditions: MCC and control cell lines, CellTiter-Glo viability, 72 h; at 44.8 µM (top of the series) unless noted; further: nearly all actives have a fitted effect of over 60% in size
Outline: (§1)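 qHTS format: cells treated with library compounds in DMSO across 8 (NPC) or 11 (MIPE) concentrations. Readout after 72 hr at 37 degree celsius was CellTiter-Glo luminescence.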

MCC-13 = experiment: as above; conditions: MCC and control cell lines, CellTiter-Glo viability, 72 h; series mostly up to 46 µM
Outline: as §1

MCC-26 = experiment: as above; conditions: MCC and control cell lines, CellTiter-Glo viability, 72 h; series mostly up to 46 µM
Outline: as §1

MKL-1 = experiment: as above; conditions: MCC and control cell lines, CellTiter-Glo viability, 72 h; series mostly up to 46 µM
Outline: as §1

MKL-2 = experiment: as above; conditions: MCC and control cell lines, CellTiter-Glo viability, 72 h; series mostly up to 46 µM
Outline: as §1

UISO = experiment: as above; conditions: MCC and control cell lines, CellTiter-Glo viability, 72 h; series mostly up to 46 µM
Outline: as §1

WaGa = experiment: as above; conditions: MCC and control cell lines, CellTiter-Glo viability, 72 h; series mostly up to 46 µM
Outline: as §1

C33A = experiment: Primary qHTS to identify gynecologic anti-cancer compounds using libraries of approved drugs and bioactive compounds (AID 1345084); conditions: Gynecologic cancer cell panel viability, ATPlite luminescence, 48 h; series mostly up to 57.5 µM; further: nearly all actives have a fitted effect of over 55% in size
Outline: (§2)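 Luminescence from the ATPlite ATP-monitoring reagent indicates viable cell number; lower signal means cytotoxicity. Cells received compound 16 h after seeding and were exposed for 48 h across five concentrations.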

CAOV3 = experiment: as above; conditions: Gynecologic cancer cell panel viability, ATPlite luminescence, 48 h; series mostly up to 57.5 µM
Outline: as §2

CASKI = experiment: as above; conditions: Gynecologic cancer cell panel viability, ATPlite luminescence, 48 h; series mostly up to 57.5 µM
Outline: as §2

Es-2 = experiment: as above; conditions: Gynecologic cancer cell panel viability, ATPlite luminescence, 48 h; series mostly up to 57.5 µM
Outline: as §2

HeLa = experiment: as above; conditions: Gynecologic cancer cell panel viability, ATPlite luminescence, 48 h; series mostly up to 57.5 µM
Outline: as §2

Hek293T [2] = experiment: as above; conditions: Gynecologic cancer cell panel viability, ATPlite luminescence, 48 h, control line for the selectivity index; series mostly up to 57.5 µM
Outline: as §2

JEG-3 = experiment: as above; conditions: Gynecologic cancer cell panel viability, ATPlite luminescence, 48 h; series mostly up to 57.5 µM
Outline: as §2

OV90 = experiment: as above; conditions: Gynecologic cancer cell panel viability, ATPlite luminescence, 48 h; series mostly up to 57.5 µM
Outline: as §2

PA-1 = experiment: as above; conditions: Gynecologic cancer cell panel viability, ATPlite luminescence, 48 h; series mostly up to 57.5 µM
Outline: as §2

Tov-21-G = experiment: as above; conditions: Gynecologic cancer cell panel viability, ATPlite luminescence, 48 h; series mostly up to 57.5 µM
Outline: as §2

Tov112D = experiment: as above; conditions: Gynecologic cancer cell panel viability, ATPlite luminescence, 48 h; series mostly up to 57.5 µM
Outline: as §2

SKOV3 = experiment: as above; conditions: Gynecologic cancer cell panel viability, ATPlite luminescence, 48 h; series mostly up to 57.5 µM
Outline: as §2

NIH3T3 = experiment: qHTS assay to identify novel small-molecules to repurpose for Merkel cell carcinoma treatment (AID 1296009); conditions: MCC and control cell lines, CellTiter-Glo viability, 72 h; at 44.8 µM (top of the series) unless noted; further: nearly all actives have a fitted effect of over 60% in size
Outline: as §1
On the % scale 0 is the no-effect control and ±100 the full control effect.

CC(=O)[C@@]1(O)CC[C@H]2[C@@H]3C[C@H](C)C4=CC(=O)C=C[C@]4(C)[C@@]3(F)[C@@H](O)C[C@@]21C
inactive: outcome (HEK293T [1]) | outcome (MCC-13) | outcome (MCC-26) | outcome (MKL-1) | outcome (MKL-2) | outcome (UISO) | outcome (WaGa) | outcome (C33A) | outcome (CAOV3) | outcome (CASKI) | outcome (Es-2) | outcome (HeLa) | outcome (Hek293T [2]) | outcome (JEG-3) | Potency (OV90) | outcome (PA-1) | outcome (Tov-21-G) | outcome (Tov112D)

CCCCCCCCCCCCCCCCC(C(=O)O)C(O)(CC(=O)O)C(=O)O (stereo not drawn)
inactive: outcome (HEK293T [1]) | outcome (MCC-13) | outcome (MCC-26) | outcome (MKL-1) | outcome (MKL-2) | outcome (UISO) | outcome (WaGa) | outcome (C33A) | outcome (CAOV3) | outcome (CASKI) | outcome (Es-2) | outcome (HeLa) | outcome (JEG-3) | Potency (OV90) | outcome (PA-1) | outcome (SKOV3) | outcome (Tov-21-G) | outcome (Tov112D)

Cc1cc(NC(=O)C2=C(O)c3ccccc3S(=O)(=O)N2C)no1
inactive: outcome (HEK293T [1]) | outcome (MCC-13) | outcome (MCC-26) | outcome (MKL-1) | outcome (MKL-2) | outcome (UISO) | outcome (WaGa) | outcome (C33A) | outcome (CAOV3) | outcome (CASKI) | outcome (Es-2) | outcome (HeLa) | outcome (Hek293T [2]) | outcome (JEG-3) | Potency (OV90) | outcome (PA-1) | outcome (SKOV3) | outcome (Tov-21-G) | outcome (Tov112D)

CCCCCCCCCCOc1cc2c(=O)c(C(=O)OCC)c[nH]c2cc1OCC
inactive: outcome (HEK293T [1]) inactive [at 4.96 µM] | activity change, negative = cytotoxicity (MCC-13) 9.19% [at 4.84 µM] | activity change, negative = cytotoxicity (MCC-26) -1.97% [at 4.84 µM] | activity change, negative = cytotoxicity (MKL-1) -4.83% [at 4.84 µM] | activity change, negative = cytotoxicity (MKL-2) 10.7% [at 4.84 µM] | activity change, negative = cytotoxicity (UISO) 13.6% [at 4.84 µM] | activity change, negative = cytotoxicity (WaGa) -1.72% [at 4.84 µM] | activity change, negative = cytotoxicity (C33A) 1.85% [at 6.55 µM] | activity change, negative = cytotoxicity (CAOV3) 22.4% [at 6.55 µM] | activity change, negative = cytotoxicity (CASKI) 19.5% [at 6.55 µM] | activity change, negative = cytotoxicity (Es-2) -0.35% [at 6.55 µM] | activity change, negative = cytotoxicity (HeLa) -1.47% [at 6.55 µM] | activity change, negative = cytotoxicity (Hek293T [2]) 4.2% [at 6.55 µM] | activity change, negative = cytotoxicity (JEG-3) 6.94% [at 6.55 µM] | activity change, negative = cytotoxicity (OV90) -2.35% [at 6.55 µM] | activity change, negative = cytotoxicity (PA-1) -2.19% [at 6.55 µM] | activity change, negative = cytotoxicity (SKOV3) 0.739% [at 6.55 µM] | activity change, negative = cytotoxicity (Tov-21-G) 1.05% [at 6.55 µM] | activity change, negative = cytotoxicity (Tov112D) -6.94% [at 6.55 µM]

O=C(Cn1ccnc1[N+](=O)[O-])NCCO
inactive: outcome (HEK293T [1]) | outcome (MCC-13) | outcome (MCC-26) | outcome (MKL-1) | outcome (MKL-2) | outcome (UISO) | outcome (WaGa) | outcome (C33A) | outcome (CAOV3) | outcome (CASKI) | outcome (Es-2) | outcome (HeLa) | outcome (Hek293T [2]) | outcome (JEG-3) | Potency (OV90) | outcome (PA-1) | outcome (SKOV3) | outcome (Tov-21-G) | outcome (Tov112D)

C[C@]1(Cn2ccnn2)[C@H](C(=O)O)N2C(=O)C[C@H]2S1(=O)=O
inactive: outcome (HEK293T [1]) | outcome (MCC-13) | outcome (MCC-26) | outcome (MKL-1) | outcome (MKL-2) | outcome (UISO) | outcome (WaGa) | outcome (C33A) | outcome (CASKI) | outcome (Es-2) | outcome (HeLa) | outcome (Hek293T [2]) | outcome (JEG-3) | Potency (OV90) | outcome (PA-1) | outcome (SKOV3) | outcome (Tov-21-G) | outcome (Tov112D)

C/C=C1\[C@H]2C=C(C)C[C@]1(N)c1ccc(=O)[nH]c1C2
inactive: outcome (HEK293T [1]) | outcome (MCC-13) | outcome (MCC-26) | outcome (MKL-1) | outcome (MKL-2) | outcome (UISO) | outcome (WaGa) | outcome (C33A) | outcome (CAOV3) | outcome (CASKI) | outcome (Es-2) | outcome (HeLa) | outcome (Hek293T [2]) | outcome (JEG-3) | Potency (OV90) | outcome (PA-1) | outcome (Tov-21-G) | outcome (Tov112D)

CN1CC(=O)NC1=N
inactive: outcome (HEK293T [1]) | outcome (MCC-13) | outcome (MCC-26) | outcome (MKL-1) | outcome (MKL-2) | outcome (UISO) | outcome (WaGa) | outcome (C33A) | outcome (CASKI) | outcome (Es-2) | outcome (HeLa) | outcome (Hek293T [2]) | outcome (JEG-3) | Potency (OV90) | outcome (SKOV3) | outcome (Tov-21-G) | outcome (Tov112D)

NS(=O)(=O)c1cc(-c2nn[nH]n2)c(NCc2cccs2)cc1Cl
inactive: outcome (HEK293T [1]) | outcome (MCC-13) | outcome (MCC-26) | outcome (MKL-1) | outcome (MKL-2) | outcome (UISO) | outcome (WaGa) | outcome (C33A) | outcome (CAOV3) | outcome (CASKI) | outcome (Es-2) | outcome (HeLa) | outcome (Hek293T [2]) | outcome (JEG-3) | outcome (PA-1) | outcome (Tov-21-G) | outcome (Tov112D)

CC1(C)S[C@@H]2[C@H](N=CN3CCCCCC3)C(=O)N2[C@H]1C(=O)O
inactive: outcome (MCC-13) | outcome (MCC-26) | outcome (MKL-1) | outcome (MKL-2) | outcome (NIH3T3) | outcome (UISO) | outcome (WaGa) | outcome (C33A) | outcome (CAOV3) | outcome (CASKI) | outcome (Es-2) | outcome (HeLa) | outcome (Hek293T [2]) | outcome (JEG-3) | Potency (OV90) | outcome (PA-1) | outcome (SKOV3) | outcome (Tov-21-G) | outcome (Tov112D)

FC(F)(F)C(Cl)Br (stereo not drawn)
inactive: outcome (MCC-13) | outcome (MCC-26) | outcome (MKL-1) | outcome (MKL-2) | outcome (NIH3T3) | outcome (UISO) | outcome (WaGa) | outcome (C33A) | outcome (CAOV3) | outcome (CASKI) | outcome (Es-2) | outcome (HeLa) | outcome (Hek293T [2]) | outcome (JEG-3) | Potency (OV90) | outcome (PA-1) | outcome (SKOV3) | outcome (Tov-21-G) | outcome (Tov112D)

NC(=O)c1ccc([N+](=O)[O-])cc1Cl
inactive: outcome (MCC-13) | outcome (MCC-26) | outcome (MKL-1) | outcome (MKL-2) | outcome (NIH3T3) | outcome (UISO) | outcome (WaGa) | outcome (C33A) | outcome (CAOV3) | outcome (CASKI) | outcome (Es-2) | outcome (HeLa) | outcome (Hek293T [2]) | outcome (JEG-3) | Potency (OV90) | outcome (PA-1) | outcome (SKOV3) | outcome (Tov-21-G) | outcome (Tov112D)

CC(CN(C)C)C(C)(O)Cc1ccc(Cl)cc1 (stereo not drawn)
inactive: outcome (MCC-13) | outcome (MCC-26) | outcome (MKL-1) | outcome (MKL-2) | outcome (NIH3T3) | outcome (UISO) | outcome (WaGa) | outcome (C33A) | outcome (CAOV3) | outcome (CASKI) | outcome (Es-2) | outcome (HeLa) | outcome (Hek293T [2]) | outcome (JEG-3) | Potency (OV90) | outcome (PA-1) | outcome (SKOV3) | outcome (Tov-21-G) | outcome (Tov112D)

C[N+](C)(C)CC(O)CC(=O)[O-] (stereo not drawn)
inactive: outcome (MCC-13) | outcome (MCC-26) | outcome (MKL-1) | outcome (MKL-2) | outcome (NIH3T3) | outcome (UISO) | outcome (WaGa) | outcome (C33A) | outcome (CAOV3) | outcome (CASKI) | outcome (Es-2) | outcome (HeLa) | outcome (Hek293T [2]) | outcome (JEG-3) | Potency (OV90) | outcome (PA-1) | outcome (SKOV3) | outcome (Tov-21-G) | outcome (Tov112D)
